In PubChem BioAssay (NCATS):
“And” between values parts separate entries of the source, which are not always exact repeats. Equal entries are not always repeated. Results filed as inconclusive are left out. A call without a number means that no potency is given here. Values without a mark were called inactive. The source made the active and inactive calls. Unless noted, calls follow the shape of the dose curve; as a rule, active = well fitted curve in the direction sought with a large enough effect; inconclusive = small, poorly fitted or top-dose-only effect, or another doubt; inactive = no such curve, though single readings can be large; an effect the other way counts as inactive or inconclusive.

How the values were obtained:
[1] = qHTS Assay for Identification of Small Molecule Agonists for Hypoxia Response Element Signaling Pathway (AID 914; active = well fitted activation curve with a large enough effect in the signal ratio, with a control signal flat, not every such curve was filed as active; the % refers to the signal ratio; also: potency is read from the fitted curve at half-maximal effect); conditions: ME-180 (cervical carcinoma) HRE-bla reporter, beta-lactamase ratio, CoCl2, 17 h; activation: stronger effect = higher value
How it was run: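 Reporter activity (beta-lactamase, CCF4 460nm/530nm ratio) in HRE-bla ME-180 cells is recorded after 17 h compound exposure with EC50 CoCl2 at 37 degrees Celsius. AC50 values come from titration data.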

[2] = S16 Schwann cell PMP22 intronic element beta-lactamase assay (AID 624044; calls by dose curve; also: nearly all actives have a fitted effect of over 15% in size)
How it was run: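 Rat S16 Schwann cells with beta-Lac driven by a PMP22 intronic element, compound-treated 24 h at 37 °C. LiveBLAzer FRET B/G read: 460 nm normalized to potassium clavulanate vs DMSO; 535 nm FRET as viability; concentration-effect curves classified.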

AS120 = test: qHTS profiling for inhibitors of Plasmodium falciparum proliferation (AID 504749); also: nearly all actives have a fitted effect of over 60% in size; conditions: P. falciparum in erythrocytes, SYBR Green DNA, 72 h; series mostly up to 28.7 µM
How it was run: (§1)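 Three-day growth assay of blood-stage parasites in erythrocytes (0.3% parasitemia, 2.5% hematocrit) at 37 C, 5% CO2, quantified by SYBR Green DNA staining after overnight detergent lysis.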

ATS189 = test: as above; conditions: P. falciparum in erythrocytes, SYBR Green DNA, 72 h; series mostly up to 12.8 µM
How it was run: as §1

C2A = test: as above; conditions: P. falciparum in erythrocytes, SYBR Green DNA, 72 h; series mostly up to 12.8 µM
How it was run: as §1

CP203 = test: as above; conditions: P. falciparum in erythrocytes, SYBR Green DNA, 72 h; series mostly up to 12.8 µM
How it was run: as §1

CP250 = test: as above; conditions: P. falciparum in erythrocytes, SYBR Green DNA, 72 h; series mostly up to 12.8 µM
How it was run: as §1

CP256 = test: as above; conditions: P. falciparum in erythrocytes, SYBR Green DNA, 72 h; series mostly up to 12.8 µM
How it was run: as §1

CP291 = test: as above; conditions: P. falciparum in erythrocytes, SYBR Green DNA, 72 h; series mostly up to 12.8 µM
How it was run: as §1

CP329 = test: as above; conditions: P. falciparum in erythrocytes, SYBR Green DNA, 72 h; series mostly up to 12.8 µM
How it was run: as §1

ECU = test: as above; conditions: P. falciparum in erythrocytes, SYBR Green DNA, 72 h; series mostly up to 12.8 µM
How it was run: as §1

FAB9 = test: as above; conditions: P. falciparum in erythrocytes, SYBR Green DNA, 72 h; series mostly up to 12.8 µM
How it was run: as §1

JCK = test: as above; conditions: P. falciparum in erythrocytes, SYBR Green DNA, 72 h; series mostly up to 12.8 µM
How it was run: as §1

PAD = test: as above; conditions: P. falciparum in erythrocytes, SYBR Green DNA, 72 h; series mostly up to 12.8 µM
How it was run: as §1

PC15 = test: as above; conditions: P. falciparum in erythrocytes, SYBR Green DNA, 72 h; series mostly up to 12.8 µM
How it was run: as §1

TAB113 = test: as above; conditions: P. falciparum in erythrocytes, SYBR Green DNA, 72 h; series mostly up to 12.8 µM
How it was run: as §1

W2 = test: as above; conditions: P. falciparum in erythrocytes, SYBR Green DNA, 72 h; series mostly up to 12.8 µM
How it was run: as §1

[3] = Viability counterscreen for antagonist of constitutive androstane receptor (CAR) against the NCATS DSHEA and TCM libraries (AID 1794837);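 also: compound exposure lasted 24 h before viability reading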
How it was run: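 HepG2-CYP2B6-hCAR cells, 2,500/well, were exposed 24 hr at 37C to substances together with 48 uM CITCO (final). Viability was read as CellTiter-Fluor fluorescence (Ex/Em 405/540 nm) after 1 hr.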

[4] = biological target: Cytochrome P450 1A2 (Homo sapiens) (UniProt P05177); test: qHTS for inhibitors of CYPIA2 against the NCATS DSHEA and TCM libraries (AID 1919976); also: potency is read from the fitted curve at half-maximal effect
Chain of Cytochrome P450 1A2 (Homo sapiens) (P05177 whole entry, looked up): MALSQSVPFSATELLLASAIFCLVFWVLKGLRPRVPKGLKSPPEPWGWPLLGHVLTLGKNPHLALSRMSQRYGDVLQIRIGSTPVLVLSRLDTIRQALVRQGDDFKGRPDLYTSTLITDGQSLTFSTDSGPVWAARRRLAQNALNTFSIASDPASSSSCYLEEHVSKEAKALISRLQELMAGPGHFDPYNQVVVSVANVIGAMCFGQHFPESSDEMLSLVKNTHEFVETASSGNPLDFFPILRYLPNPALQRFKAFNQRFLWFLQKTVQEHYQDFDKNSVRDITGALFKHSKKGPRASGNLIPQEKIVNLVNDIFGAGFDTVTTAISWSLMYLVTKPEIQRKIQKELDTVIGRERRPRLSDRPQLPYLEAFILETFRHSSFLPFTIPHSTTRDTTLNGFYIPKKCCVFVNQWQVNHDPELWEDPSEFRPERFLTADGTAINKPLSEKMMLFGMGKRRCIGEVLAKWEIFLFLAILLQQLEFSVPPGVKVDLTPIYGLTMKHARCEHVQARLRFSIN
How it was run: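 In this quantitative HTS, inhibition of recombinant human CYP1A2 was measured as loss of luciferin-derived luminescence. Turnover ran 30-45 min at RT after NADPH regeneration solution was added.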

[5] = biological target: Nuclear receptor subfamily 1 group I member 2 (Homo sapiens) (UniProt O75469); test: Dual reporter qHTS for antagonist of Pregnane X Receptor (hPXR) against the NCATS DSHEA and TCM libraries: Luminescence Readout (AID 1920060)
Chain of Nuclear receptor subfamily 1 group I member 2 (Homo sapiens) (O75469 whole entry, looked up): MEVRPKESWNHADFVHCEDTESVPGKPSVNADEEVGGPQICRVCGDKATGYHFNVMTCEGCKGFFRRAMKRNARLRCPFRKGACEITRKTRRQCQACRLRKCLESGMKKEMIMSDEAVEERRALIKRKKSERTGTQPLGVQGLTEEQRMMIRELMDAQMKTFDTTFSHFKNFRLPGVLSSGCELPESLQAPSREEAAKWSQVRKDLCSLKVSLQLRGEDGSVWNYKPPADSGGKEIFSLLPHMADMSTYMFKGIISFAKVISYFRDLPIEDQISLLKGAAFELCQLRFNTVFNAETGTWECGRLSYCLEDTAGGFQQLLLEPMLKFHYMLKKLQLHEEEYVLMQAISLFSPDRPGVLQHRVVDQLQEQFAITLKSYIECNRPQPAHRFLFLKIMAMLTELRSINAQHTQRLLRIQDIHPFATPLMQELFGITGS
How it was run: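 Rifampicin-stimulated (2 uM final) hPXR-luciferase HepG2 cells were treated for 24 h with DSNP/TCM substances. Viability came from CellTiter-Fluor fluorescence, reporter activity from ONE-Glo luminescence.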

## COc1cccc(-c2ccc3ncnc(NCCN4CCOCC4)c3c2)c1
[1]
  activation: -14.8%

## COc1cccc(-c2ccc3ncnc(NCCNC(C)=O)c3c2)c1
[1]
  activation: 5.52%

## FC(F)(F)c1ccccc1-c1ccc2ncnc(NCCN3CCOCC3)c2c1
[1]
  activation: -0.346%

## O=C(Cc1cccs1)NC1C(=O)N2C(C(=O)[O-])=C(C[n+]3ccccc3)CSC12 (stereo unspecified)
[2]
  outcome: inactive
AS120
  Potency: inactive
ATS189
  Potency: inactive
C2A
  Potency: inactive
CP203
  Potency: inactive
CP250
  Potency: inactive
CP256
  Potency: inactive
CP291
  Potency: inactive
CP329
  Potency: inactive
ECU
  Potency: inactive
FAB9
  Potency: inactive
JCK
  Potency: inactive
PAD
  Potency: inactive
PC15
  Potency: inactive
TAB113
  Potency: inactive
W2
  Potency: inactive

## O=C(/C=C/c1ccc(O)c(O)c1)OC(Cc1ccc(O)c(O)c1)C(=O)O (stereo unspecified)
[3]
  outcome: inactive

## COc1ncc2nc(-c3cccs3)c(=O)n(C)c2n1
[1]
  Potency: 2.51 µM (active)

## O=c1cc(-c2ccc(O)cc2)oc2cc(O[C@H]3OC(CO)C(O)C(O)C3O)cc(O)c12 (stereo partly specified)
[3]
  outcome: inactive
[4]
  Potency: inactive
[5]
  outcome: inactive

## COC(=O)C1=CO[C@@H](C)[C@H]2CN3CCc4c([nH]c5ccccc45)[C@@H]3C[C@H]12
[3]
  outcome: inactive
[4]
  Potency: 3.55 µM (active)
[5]
  outcome: inactive

## NC(Cc1c[nH]c2ccccc12)C(=O)O (stereo unspecified)
[4]
  Potency: 3.55 µM (active)
[5]
  outcome: inactive

## CC(C)N1CCN(c2ccc(OC[C@@H]3CO[C@@](Cn4cncn4)(c4ccc(Cl)cc4Cl)O3)cc2)CC1
[2]
  outcome: inactive
AS120
  Potency: inactive
ATS189
  Potency: inactive
C2A
  Potency: inactive
CP203
  Potency: inactive
CP250
  Potency: inactive
CP256
  Potency: inactive
CP291
  Potency: inactive
CP329
  Potency: inactive
ECU
  Potency: inactive
FAB9
  Potency: inactive
JCK
  Potency: inactive
PAD
  Potency: inactive
PC15
  Potency: inactive
TAB113
  Potency: inactive
W2
  Potency: inactive

## C[C@@H]1CCC[C@H](C)N1NC(=O)c1ccc(Cl)c(S(N)(=O)=O)c1
[1]
  activation: -10.1% and -0.309%
[2]
  outcome: inactive
AS120
  Potency: inactive
ATS189
  Potency: inactive
C2A
  Potency: inactive
CP203
  Potency: inactive
CP250
  Potency: inactive
CP256
  Potency: inactive
CP291
  Potency: inactive
CP329
  Potency: inactive
ECU
  Potency: inactive
FAB9
  Potency: inactive
JCK
  Potency: inactive
PAD
  Potency: inactive
PC15
  Potency: inactive
TAB113
  Potency: inactive
W2
  Potency: inactive

## COc1ccc2ccc(=O)oc2c1
[3]
  outcome: inactive
[4]
  Potency: 14.1 µM (active)
[5]
  outcome: inactive

## CN1CCN(c2ccnc(-c3ccc(N(C)C)cc3)n2)CC1
[1]
  activation: 1.71%
